Source: PubChem BioAssay (NCATS)
Values joined by “and” are separate entries in the source; they are usually repeats but may differ in a detail not shown here. Equal entries are not always repeated. Inconclusive results are not listed. Active and inactive are the calls of the source. The call rests on the fitted dose curve; in most records, active means well fitted inhibition curve with a large enough effect; inconclusive means small, poorly fitted or top-dose-only effect; inactive means flat fitted curve, though single readings scatter. Where a SMILES comes first, the peptide text is derived from it. [ ]: non-standard residue; d: D form. pGlu = O=C1CC[C@@H](C(=O)O)N1

Each compound was assayed on KB-3-1 (assay: Cytotoxic Profiling of Annotated Libraries Using Quantitative High-Throughput Screening (AID 1296008; further: nearly all actives have a fitted effect of over 60% in size)). Conditions: Five cell lines viability, CellTiter-Glo ATP luminescence, 48-72 h; max response: stronger effect = lower value.
Procedure, shortened: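 Compounds were pin-transferred onto cells and incubated 48 or 72 hr at 37 degree Celsius, 95% humidity. CellTiter-Glo was added, plates sat 10 min at room temperature, then ATP-coupled luminescence was imaged as the viability read-out.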
On the % scale 0 is the no-effect control and ±100 the full control effect.

Row | SMILES | max response
1 | C=CC1=C(C(=O)O)N2C(=O)[C@@H](NC(=O)/C(=N/OCC(=O)O)c3csc(N)n3)[C@H]2SC1 (stereo in doubt) | -4.79% (inactive)
2 | CCCCCCCCCCCC(=O)OC[C@@H](O)C1OC[C@H](O)[C@H]1O (some centres undefined) | 3.33% (inactive)
3 | CC1CCCC(C)N1NC(=O)c1ccc(Cl)c(S(N)(=O)=O)c1 (centres undefined) | 1.28% (inactive)
4 | Cc1c(N)nc([C@H](CC(N)=O)NC[C@H](N)C(N)=O)nc1C(=O)N[C@H](C(=O)N[C@H](C)[C@@H](O)[C@H](C)C(=O)N[C@H](C(=O)NCCc1nc(-c2nc(C(=O)NCCCCN=C(N)N)cs2)cs1)[C@@H](C)O)[C@@H](O[C@@H]1O[C@@H](CO)[C@@H](O)[C@H](O)[C@@H]1O[C@H]1O[C@H](CO)[C@@H](O)[C@H](OC(N)=O)[C@@H]1O)c1cnc[nH]1 | -6.52% (inactive) and -5.98% (inactive)
5 | CCCCCCCCCc1ccc(OCCOCCO)cc1 | -16.4% (inactive)
6 | C=CC1=C(C(=O)O)N2C(=O)[C@@H](NC(=O)/C(=N\O)c3csc(N)n3)[C@H]2SC1 (stereo in doubt) | 5.78% (inactive) and -12.7% (inactive)
7 | O=C(OC[C@H]1O[C@](O)(COC(=O)c2cccnc2)[C@@H](OC(=O)c2cccnc2)[C@@H]1OC(=O)c1cccnc1)c1cccnc1 | -13.5% (inactive)
8 | CC1CS(=O)(=O)CCN1/N=C/c1ccc([N+](=O)[O-])o1 (centres undefined) | 1.84% (inactive)
9 | CC[C@H](C)[C@H](NC(=O)[C@H](Cc1ccccc1)NC(=O)[C@H](C)NC(=O)[C@H](CC(=O)O)NC(=O)[C@H](CCCCN)NC(=O)[C@H](CO)NC(=O)[C@@H]1CCCN1C(=O)[C@@H]1CCC(=O)N1)C(=O)NCC(=O)N[C@@H](CC(C)C)C(=O)N[C@@H](CCSC)C(N)=O ([pGlu]PSKDAFIGLM-NH2) | 17.8% (inactive)
